PLAP act: activators of human placental alkaline phosphatase; P05187; purified PLAP enzyme, luminescent substrate read-out; active compounds read high; activation fold at 20 µM; hit rate 1.2% among 96,000; in the data active = activation fold above about 2
M1 agonist: agonists of M1 muscarinic receptor | B-score at 10 µM | hit rate 3% among 64,000 | CHO-M1 cells, Fluo-4 calcium fluorescence, agonist mode; active compounds read high;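 active = fluorescence rise, raw or as B-score row- and column-corrected plate score, outside the 99.7% band of its plate's samples, either direction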
Cav3 T inh: inhibitors of human Cav3.2 T-type calcium channel; O95180; Cav3.2-expressing cells, Fluo-4 calcium fluorescence FDSS; active compounds read low; B-score at 10 µM; hit rate 4% among 100,000; AID 449739;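 active = single-dose well whose peak fluorescence ratio is a statistical outlier from its plate by either plate-standardised score or position-corrected B-score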
M1 antagonist: M1 muscarinic receptor (rat) antagonism; P08482; CHO-M1 cells, Fluo-4 calcium, ACh EC80 antagonist mode; active compounds read low; B-score at 10 µM; hit rate 3.4% among 64,000;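 active = calcium fluorescence response, raw or row-and-column corrected B-score, differing from the plate sample mean either way at a set confidence level, mostly lower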
Target sequence (P08482 whole entry, looked up): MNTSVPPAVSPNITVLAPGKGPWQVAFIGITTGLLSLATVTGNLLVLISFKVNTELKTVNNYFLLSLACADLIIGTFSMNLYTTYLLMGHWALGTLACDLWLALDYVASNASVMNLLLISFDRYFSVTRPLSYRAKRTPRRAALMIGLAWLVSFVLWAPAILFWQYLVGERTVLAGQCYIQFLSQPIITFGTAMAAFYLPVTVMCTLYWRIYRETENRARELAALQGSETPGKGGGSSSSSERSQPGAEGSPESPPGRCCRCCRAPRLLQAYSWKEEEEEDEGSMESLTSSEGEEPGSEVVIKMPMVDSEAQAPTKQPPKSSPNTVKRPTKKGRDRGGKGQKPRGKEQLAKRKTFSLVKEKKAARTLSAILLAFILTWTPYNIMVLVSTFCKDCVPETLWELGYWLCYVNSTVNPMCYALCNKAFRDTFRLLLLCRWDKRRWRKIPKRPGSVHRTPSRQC
The depositor's hits bear a star; · = no result shown. Sampled rows, rich in hits. Any-hit rate of the full collection: about 7.6%.

SMILES	PLAP act	M1 agonist	Cav3 T inh	M1 antagonist
COc1ccc(CN(Cc2cc3cc4c(cc3[nH]c2=O)OCO4)C(=O)NC2CCCCC2)cc1	1.6	-1.31	-6.73*	0.542
COc1ccc2c(c1OC)C(=O)N1c3cccc(Cl)c3C(=O)OC21 (centres undefined)	0.9	0.0171	-4.31*	-0.485
O=C(c1ccc(F)cc1)c1cn[nH]c1-c1ccccc1O	2.5*	1.8	1.44	-0.257
CC(=O)OC(/C(O)=C(\C#N)c1nc2ccccc2[nH]1)c1ccccc1 (centres undefined)	1.5	-0.768	0.338	-0.025
COc1ccccc1Cn1c(-c2ccccc2OC)nc2ccccc21	0.9	·	-6.42*	·
CCOC(=O)c1cccc(NC(=O)Cn2cnc3c2c(=O)n(C)c(=O)n3C)c1	0.8	0.365	·	0.392
c1ccc(C(c2nnnn2C2CCCC2)N2CCN(c3ccccc3)CC2)cc1 (centres undefined)	·	·	-5.14*	·
CCOC(=O)c1nnn(CC(=O)N2N=C(c3cccc4ccccc34)CC2c2ccccc2)c1C(=O)OCC (centres undefined)	·	·	-5.51*	·
CC1=CCC2C(=O)N(c3ccc(C(=O)N4CCCCCC4)cc3)C(=O)C2C1 (centres undefined)	1.1	·	0.0079	·
Fc1ccc(-n2nnnc2-c2cnc(-c3cccs3)nc2C(F)(F)F)cc1	1	·	-3.3	·
CC(=O)Nc1ccc(S(=O)(=O)N2CCN(CC(=O)NC3CCCC3)CC2)cc1	1.2	0.582	0.168	0.455
CCn1c(-c2cc(-c3cc(OC)ccc3OC)nc3ccccc23)n[nH]c1=S	2.3*	·	-0.0339	·
CCOC(=O)/C(C#N)=C\C=C1C=CN(C)C=C1	0.7	·	-4.79*	·
CC1=C(C(=O)OC2CCCC2)C(c2ccc(C)o2)C2=C(CC(c3cccs3)CC2=O)N1 (centres undefined)	1.2	0.903	-5.89*	0.0682
CC1CCN(C(=O)CCc2ccc(S(=O)(=O)NC(C)C)cc2)CC1	1.5	·	-2.98	·
O=C(CN1C(=O)NC2(CCCCCC2)C1=O)N1CCC(Cc2ccccc2)CC1	·	-0.929	4.28*	-0.762
Cc1ccc(OCC(=O)Nc2ccc(N(C)C)cc2)cc1	0.9	-1.56	0.389	-0.355
COc1ccc(Oc2cn[nH]c2-c2ccc(O)cc2O)cc1	2.2*	-0.7	-5.95*	0.529
Cc1ccc(Cl)cc1N1CCN(S(=O)(=O)c2cnc[nH]2)CC1	1.6	-0.818	-1.25	-0.0175
O=C(CSc1ncc(-c2ccc(F)cc2)[nH]1)N1CCCCC1	1.2	0.195	0.0202	-0.941
O=C(CSc1nnc(CNC(=O)c2cccs2)o1)Nc1cccc(C(F)(F)F)c1	0.9	-0.193	-5.51*	-0.165
COc1ccc2noc3c2c1C(=O)c1ccccc1-3	·	354*	·	-12*
O=C(CSCc1cccc(CSCC(=O)Nc2ccccc2)n1)Nc1ccccc1	0.6	·	-6.8*	·
Cc1ccc(C2CC(=O)c3cnc(N4CCc5ccccc5C4)nc3C2)cc1 (centres undefined)	1	·	-3.54	·
c1ccc(Nc2ncnc3sc4c(c23)CCC4)cc1	0.8	·	-1.61	·
SMILES	PLAP act	M1 agonist	Cav3 T inh	M1 antagonist
CCOC(=O)Cc1csc(SCc2nc3sc4c(c3c(=O)[nH]2)CCC4)n1	1.1	·	-1.55	·
O=C(c1ccc(Cl)cc1)N1CCN(c2nc(N3CCCCC3)nc(N3CCCCC3)n2)CC1	·	-0.276	·	0.35
C=CCNC(=S)NNC(=O)c1csc(C)c1CC	2.1*	·	0.216	·
CCCOc1ccccc1C1C(C(=O)OC)=CN(C(C)C)C=C1C(=O)OC	2*	-0.0247	·	-0.00947
Cc1nc(SCc2ccccc2C)n[nH]1	2*	0.663	1.31	0.375
C=CCOc1ccc2ccccc2c1CNc1ncn[nH]1	1.7	1.03	0.248	-0.265
CC(/C=N\NC(=O)Cn1c(C)nc2ccccc21)=C\c1ccccc1	0.9	·	·	·
CCCOc1ccc(Cn2c(=O)oc3ccc(C)cc32)cc1OC	·	-0.399	-1.74	1.39
CC(=O)N1c2ccccc2C(C)(C)C2CCC(C)CC21 (centres undefined)	·	·	-4.58*	·
COc1ccc([C@H]2/C=C\CN(C(=O)C3CC3)[C@@H](C)C(=O)N2Cc2ccc(F)cc2)cc1	·	·	-0.632	·
COc1ccc(-c2cn3c(C)c(C(=O)NCc4ccc5c(c4)OCO5)sc3n2)cc1	·	-0.405	0.417	0.844
Cc1ccc(Cn2cc(SCC(=O)Nc3nccs3)c3ccccc32)cc1	0.9	·	-5.96*	·

Screening results from PubChem.
